According to the supplement of paper PMC9023506:
Structures can show the parent of a compound that is named as a salt.

System: Danio rerio larvae (5 dpf)
Assay: optomotor response to green moving lines, difference vs DMSO (percentage points (treated minus DMSO)); higher = more of the behaviour than the DMSO vehicle control
Conditions: 10 µM; exposure time: 3 h pre-incubation + 3 h imaging
Method: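 5-dpf wild-type zebrafish larvae were imaged in 96-well plates. They were treated with 190 Tocris FDA-approved drugs at 10 µM (1 µl/ml DMSO) for 3 h before and 3 h during imaging at 28.5 °C, 48 larvae per drug. Automated image analysis gave % time moving and optomotor responses. Values are drug group mean minus DMSO vehicle mean (n=844), in percentage points, for 10 behaviours.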

| SMILES | optomotor response to green moving lines |
| --- | --- |
| CCCN(CCC)S(=O)(=O)c1ccc(C(=O)O)cc1 [Probenecid] | 10.3 |
| C[C@@H](O[C@H]1OCCN(Cc2n[nH]c(=O)[nH]2)[C@H]1c1ccc(F)cc1)c1cc(C(F)(F)F)cc(C(F)(F)F)c1 [Aprepitant] | 4.81 |
| CCOC(=O)N1CCC(=C2c3ccc(Cl)cc3CCc3cccnc32)CC1 [Loratidine] | -5.38 |
| CCCc1nc(C(C)(C)O)c(C(=O)O)n1Cc1ccc(-c2ccccc2-c2nnn[nH]2)cc1 [Olmesartan] | -2.59 |
| CC(c1cc2ccccc2s1)N(O)C(N)=O (stereo not given) [Zileuton] | -11.3 |
| CN1CCN2c3ncccc3Cc3ccccc3C2C1 (stereo not given) [Mirtazapine] | -1.59 |
| COc1ccccc1OCCNCC(O)COc1cccc2[nH]c3ccccc3c12 (stereo not given) [Carvedilol] | -14.2 |
| CC(C)(C)NC(=O)[C@@H]1C[C@@H]2CCCC[C@@H]2CN1C[C@@H](O)[C@H](Cc1ccccc1)NC(=O)[C@H](CC(N)=O)NC(=O)c1ccc2ccccc2n1 [Saquinavir mesylate] | -3.04 |
| COc1cc2nc(N3CCN(C(=O)c4ccco4)CC3)nc(N)c2cc1OC [Prazosin hydrochloride] | -10.2 |
| CN(C)CCc1c[nH]c2ccc(Cn3cncn3)cc12 [Rizatriptan benzoate] | 3.24 |
| CCOC(=O)[C@H](CCc1ccccc1)N[C@@H](C)C(=O)N1[C@H](C(=O)O)C[C@@H]2CCC[C@@H]21 [Ramipril] | -0.542 |
| CCc1ccc(CCOc2ccc(CC3SC(=O)NC3=O)cc2)nc1 (stereo not given) [Pioglitazone hydrochloride] | -7.6 |
| Cc1nc(Nc2ncc(C(=O)Nc3c(C)cccc3Cl)s2)cc(N2CCN(CCO)CC2)n1 [Dasatinib] | -4.87 |
| CCN(CC)CCNC(=O)c1c(C)[nH]c(/C=C2\C(=O)Nc3ccc(F)cc32)c1C [Sunitinib malate] | -7.59 |
| CCCC1O[C@@H]2C[C@H]3[C@@H]4CCC5=CC(=O)C=C[C@]5(C)[C@H]4[C@@H](O)C[C@]3(C)[C@]2(C(=O)CO)O1 (stereo not given in full) [Budesonide] | 0.891 |
| CC(C)c1nc(N(C)S(C)(=O)=O)nc(-c2ccc(F)cc2)c1/C=C/[C@@H](O)C[C@@H](O)CC(=O)O [Rosuvastatin calcium] | 2.28 |
| O=c1n(CCCN2CCN(c3cccc(Cl)c3)CC2)nc2ccccn12 [Trazodone hydrochloride] | 1.17 |
| Cc1nc(-c2ccc(OCC(C)C)c(C#N)c2)sc1C(=O)O [Febuxostat] | -4.77 |
| C[C@H]1C[C@@H]2[C@H]([C@@H](O)C[C@@]3(C)[C@H]2CC[C@]3(O)C(=O)CO)[C@@]2(C)C=CC(=O)C=C12 [Methylprednisolone] | 5.3 |
| NC(=O)OCC(COC(N)=O)c1ccccc1 [Felbamate] | -9.03 |

| SMILES | optomotor response to green moving lines |
| --- | --- |
| CC(=O)Oc1ccccc1C(=O)O [Aspirin] | -12.5 |
| O=C(Nc1c(Cl)cncc1Cl)c1ccc(OC(F)F)c(OCC2CC2)c1 [Roflumilast] | -11.7 |
| CCOC(=O)[C@H](CCc1ccccc1)N[C@H]1CCc2ccccc2N(CC(=O)O)C1=O [Benazepril hydrochloride] | 11.6 |
| NC(=O)N1c2ccccc2C=Cc2ccccc21 [Carbamazepine] | -0.434 |
| CCOc1ccccc1OCCN[C@H](C)Cc1ccc(OC)c(S(N)(=O)=O)c1 [Tamsulosin hydrochloride] | -11.6 |
| NS(=O)(=O)Cc1noc2ccccc12 [Zonisamide] | 8.43 |
| O=C(O)C[C@H](O)C[C@H](O)/C=C/c1c(C2CC2)nc2ccccc2c1-c1ccc(F)cc1 [Pitavastatin calcium] | 11 |
| Cc1ccsc1C(=CCCN1CCC[C@@H](C(=O)O)C1)c1sccc1C [Tiagabine hydrochloride] | 8.59 |
| CCC(=O)O[C@]1(C(=O)SCF)[C@H](C)C[C@H]2[C@@H]3C[C@H](F)C4=CC(=O)C=C[C@]4(C)[C@@]3(F)[C@@H](O)C[C@@]21C [Fluticasone propionate] | 2.35 |
| Nc1cc(N2CCCCC2)nc(N)[n+]1[O-] [Minoxidil] | -7.05 |
| COc1ccc(Cl)cc1C(=O)NCCc1ccc(S(=O)(=O)NC(=O)NC2CCCCC2)cc1 [Glibenclamide] | 9.49 |
| CCOc1cc(CC(=O)N[C@@H](CC(C)C)c2ccccc2N2CCCCC2)ccc1C(=O)O [Repaglinide] | 4.27 |
| CC(C)c1ccc2oc3nc(N)c(C(=O)O)cc3c(=O)c2c1 [Amlexanox] | -0.74 |
| CC[C@H]1OC(=O)[C@H](C)[C@@H](O[C@H]2C[C@@](C)(OC)[C@@H](O)[C@H](C)O2)[C@H](C)[C@@H](O[C@@H]2O[C@H](C)C[C@H](N(C)C)[C@H]2O)[C@](C)(O)C[C@@H](C)CN(C)[C@H](C)[C@@H](O)[C@]1(C)O [Azithromycin] | -4.27 |
| OC(CNCC(O)C1CCc2cc(F)ccc2O1)C1CCc2cc(F)ccc2O1 (stereo not given) [Nebivolol hydrochloride] | -4.67 |
| CC(=O)Nc1ccc(O)cc1 [Acetaminophen] | 8.32 |
| CN1CCC[C@@H]1Cc1c[nH]c2ccc(CCS(=O)(=O)c3ccccc3)cc12 [Eletriptan hydrobromide] | 6.81 |
| CN[C@H]1CC[C@@H](c2ccc(Cl)c(Cl)c2)c2ccccc21 [Sertraline hydrochloride] | -6.64 |
| CC(=O)S[C@@H]1CC2=CC(=O)CC[C@]2(C)[C@H]2CC[C@@]3(C)[C@@H](CC[C@@]34CCC(=O)O4)[C@H]12 [Spironolactone] | 3.9 |
| CCOc1nc2cccc(C(=O)O)c2n1Cc1ccc(-c2ccccc2-c2noc(=O)[nH]2)cc1 [Azilsartan] | -0.791 |
